The full list was thinned out, with hits kept by preference.
Tb PYK inh: qHTS of Trypanosoma Brucei Inhibitors; pyruvate kinase (Trypanosoma brucei), Q57TT1; TbPYK enzyme, Kinase-Glo Plus ATP luminescence, 45 min; Potency, µM (series often up to 76.8 µM), for the others: at the top dose activity, negative = inhibition, hits mostly inhibitors; 410,000 tested, 0.12% active; AID 624173, 2012; note: potency is the fitted concentration of half-maximal effect; % is set by controls: 0 for no effect and ±100 for the full control effect; nearly all actives have a fitted effect of over 50% in size
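Assay buffer: 50 mM TEA pH 7.2, 100 mM KCl, 10 mM MgCl2, 0.05% BSA, 0.01% Tween-20. Pyruvate kinase from T. brucei plus substrate met compound, then ADP (130 uM final). Luminescence was read post 45 min RT.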
Giardia FBPA inh: qHTS Assay for Inhibitors of Fructose-1,6-bisphosphate Aldolase from Giardia Lamblia; A8B2U2; purified Giardia FBPA; Potency, µM (highest dose often 59.6 µM), for the others: top-dose activity, negative = inhibition, most hits filed as inhibitors; 290,000 tested, 0.71% active; AID 2451, 2010; note: potency is the fitted concentration of half-maximal effect; % is set by controls: 0 for no effect and ±100 for the full control effect; nearly all actives have a fitted effect of over 55% in size
Target sequence (A8B2U2 whole entry, looked up): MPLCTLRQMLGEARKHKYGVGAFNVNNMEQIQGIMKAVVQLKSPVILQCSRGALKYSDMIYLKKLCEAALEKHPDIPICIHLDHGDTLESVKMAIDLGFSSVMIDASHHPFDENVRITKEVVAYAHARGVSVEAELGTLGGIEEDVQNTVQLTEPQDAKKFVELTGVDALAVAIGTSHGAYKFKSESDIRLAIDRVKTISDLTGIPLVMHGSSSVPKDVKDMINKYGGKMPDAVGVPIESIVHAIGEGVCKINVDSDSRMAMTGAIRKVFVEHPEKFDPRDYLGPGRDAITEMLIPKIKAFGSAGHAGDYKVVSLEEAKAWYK
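40 nM FBPA preincubated 10 min at RT with compound (up to 57.5 uM final), then substrate plus GAPDH/TPI/NAD/arsenate coupling and diaphorase/resazurin added. Fluorescence read after 20 min at RT, 525/598 nm.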
LmPK inhibitor: qHTS Assay for Inhibitors of Leishmania Mexicana Pyruvate Kinase (LmPK); purified LmPK, Kinase-Glo ATP luminescence, 1 h; Potency, µM (doses to about 57.5 µM), for the others: top-dose activity change, negative = inhibition, actives largely listed as inhibitors; 290,000 tested, 0.37% active; AID 1721, 2009; note: potency is the fitted concentration of half-maximal effect; % is set by controls: 0 for no effect and ±100 for the full control effect
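In 50 mM imidazole pH 7.2 with 7 mM MgCl2, LmPK (0.1 nM) turned over PEP (0.5 mM) and ADP (0.1 mM) for 1 h at room temperature. Luciferase read-out of ATP.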
Sm TGR block: qHTS Assay for the Inhibitors of Schistosoma Mansoni Peroxiredoxins | Potency, µM (series often up to 114 µM), inactives show at the highest dose activity change, negative = inhibition, hits mostly inhibitors | AID 485364, 2010 | Schistosoma mansoni thioredoxin glutathione reductase (TGR), Q962Y6 | purified TGR, DTNB reduction, TNB absorbance 405 nm | 360,000 tested, 3% active; note: potency is the fitted concentration of half-maximal effect; % is set by controls: 0 for no effect and ±100 for the full control effect; nearly all actives have a fitted effect of over 60% in size
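TGR 20 nM + NADPH 100 uM (dispensed conc.), cpd preinc 15 min RT; start with NADPH (500 uM addition) then DTNB (15 mM addition). Kinetic TNB absorbance, 405 nm filter. Four-parameter Hill fit across titration.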
Shiga inhibitor: A qHTS for Small Molecule Inhibitors of Shiga Toxin; inhibition, % at 38.7 µM; 290,000 tested, 9.2% active; Vero cells, Shiga toxin protein synthesis inhibition reporter; in the data active = inhibition mostly above about 28%, no sharp cut-off; inactive = mostly below about 43%; note: 0% is about no effect
CHX counter: Cycloheximide Counterscreen for Small Molecule Inhibitors of Shiga Toxin; cell reporter, cycloheximide protein synthesis inhibition counterscreen; max response, %; 300,000 tested, 12% active; AID 2314, 2010; in the data active = max response mostly above about 13%, no sharp cut-off; inactive = mostly below about 14%; note: read at 38.3 µM for the half of the compounds with a filed dose; 0% is about no effect
Numbers without * were called inactive; ? = inconclusive; · = no result shown; + = active, no number; [ ] = dose if it differs, or a comment. Unless noted, calls come from the whole dose curve; as a rule, active = well fitted curve in the direction sought with a large enough effect; inconclusive = small, poorly fitted or top-dose-only effect, or another doubt; inactive = no such curve, though single readings can be large; an effect the other way counts as inactive or inconclusive.

SMILES	Tb PYK inh	Giardia FBPA inh	LmPK inhibitor	Sm TGR block	Shiga inhibitor	CHX counter
CC1CC=CC2C1C(=O)N(Cc1ccccc1)C2c1ccc(-c2ccoc2)cc1F (centres undefined)	·	-7.6%	·	·	-5.3	8.0
Cc1nnc(NC(=O)c2oc3ccccc3c2C)s1	-3.8%	·	-11.0%	1.6%	89.9*	36.0*
CC1=CN2C(=N)/C(=C/c3ccc(Sc4ccc(Cl)cc4)o3)C(=O)N=C2S1	-12.8%	1.0%	0.1%	3.4%	-3.3	4.1
CC(C)(C)CC(=O)Nc1ccc(Nc2ccccc2)cc1	-5.4%	-1.3%	5.8%	3.2%	46.6*	23.1*
Cc1ccc(-c2ccc(/C=N/N3C(=O)C4C5C=CC(C6CC56)C4C3=O)o2)c([N+](=O)[O-])c1 (centres undefined)	-3.8%	-2.5%	3.2%	-30.5%	16.1	3.2
O=C(Nc1nnc(-c2ccco2)o1)c1cccc(N2C(=O)CCC2=O)c1	0.4%	?	9.5%	2.9%	98.6*	21.6
COc1ccc(C2Nc3ccccc3NC3=C2C(=O)CC(C)(C)C3)cc1OC (centres undefined)	2.8%	-7.9%	8.2%	8.2%	1.8	4.8
CN(Cc1nnc(-c2ccc(F)cc2)o1)c1ccccc1	1.4%	·	-6.5%	22.0%	71.2*	32.3*
Cc1ccc(NC(=O)COCC(=O)Nc2ccc(C)cc2)cc1	2.3%	-3.4%	-4.3%	-5.5%	-2.5	-1.9
O=C(Nc1ccc2c(c1)CCC2)c1cc2ccccc2o1	2.6%	-28.8%	-12.4%	0.2%	54.9*	65.4*
COc1ccc([N+](=O)[O-])cc1N(CC(=O)Nc1ccccc1C(=O)NC(C)C)S(C)(=O)=O	-3.3%	-2.9%	0.3%	·	-11.0	1.1
CSC1=NCCN1C(=O)Cc1ccc(-c2ccccc2)cc1	-2.6%	2.3%	-1.7%	-0.3%	41.8*	20.2
O=C(O)C(O)C(O)C(O)C(O)C(=O)O (centres undefined)	4.1%	3.3%	·	·	·	·
c1ccc2c(c1)CCCN2c1nc2ccccc2n2cnnc12	-1.2%	-13.9%	12.8%	-15.8%	107.0*	29.9*
CC(C)CCC[C@@H](C)[C@@H]1CC[C@H]2C3=CC=C4CC(O)CC[C@]4(C)[C@H]3CC[C@@]21C (some centres undefined)	·	-14.6%	·	·	16.6	-3.6
Cc1cccc2c1-c1sc(C(=O)NCc3ccc(Cl)cc3)cc1CO2	1.7%	·	·	9.0%	·	·
CCOc1nc(-c2ccccc2)ccc1-c1noc(-c2ccc(C)cc2)n1	6.3%	·	·	16.7%	·	·
CCc1cc(=O)oc2c3c(cc(OCC(=O)NCc4ccco4)c12)OC(C)(C)CC3	5.3%	-4.3%	-5.0%	-1.0%	34.4*	33.2*
c1ccc(-c2noc(C3CCC3)n2)nc1	-25.7%	-0.3%	-1.4%	-3.4%	50.4*	27.6*
O=[N+]([O-])c1ccc(/C=N/NS(=O)(=O)c2ccc(Cl)cc2)o1	-4.3%	1.6%	-0.2%	12.6µM*	6.3	6.1
CC1Sc2ccc(C(=O)O)cc2NC1=O (centres undefined)	2.7%	0.0%	1.5%	-10.1%	29.8	7.0
CCOc1ccccc1NC(=O)N1CCC2(CC1)Oc1ccccc1C(=O)N2Cc1ccccc1F	-2.1%	·	·	0.5%	·	·
Cn1c2cc(S(C)=O)sc2c2cnn(Cc3ccccc3F)c(=O)c21 (centres undefined)	·	·	·	·	-2.8	-8.0
COc1ccc(NC(=O)COC(=O)CNS(=O)(=O)c2ccc(C)cc2)c(OC)c1	1.1%	0.4%	2.4%	1.7%	-8.9	1.7
O=C(/C=C/Nc1ccccc1C(=O)O)c1cccs1	-0.9%	-17.5%	?	-3.7%	74.9*	33.0*
SMILES	Tb PYK inh	Giardia FBPA inh	LmPK inhibitor	Sm TGR block	Shiga inhibitor	CHX counter
CCCCc1nnc(NC(=O)c2ccc(N3CCCC3=O)cc2)s1	8.2%	·	·	-7.2%	·	·
CCCCNC(=O)c1cc2cc(CC)ccc2[nH]1	-26.3%	1.6%	4.0%	-10.2%	-3.6	14.4*
O=C(C1=C[C@@H](c2ccc(C(F)(F)F)cc2)C[C@@H](OCc2ccc(CO)cc2)O1)N1CCN(Cc2ccccc2)CC1	-4.2%	-5.1%	10.5%	35.5µM*	2.8	-1.8
Cc1cc2ccccc2n1-c1ccc(C(=O)N2CCC(C(=O)NCc3ccc(Cl)cc3)CC2)s1	1.7%	·	·	29.1%	·	·
Cc1ccccc1C(=O)Nc1nnc(-c2ccco2)s1	-8.3%	0.5%	-7.2%	-5.6%	69.1*	38.1*
COC(=O)C1CC(=O)N(c2ccc(OCc3ccccc3Cl)cc2)C1 (centres undefined)	-3.0%	5.0%	-0.4%	5.8%	·	1.4
Cc1ccc(-n2nnc(-c3cccnc3Cl)n2)cc1	-3.7%	5.7%	-5.3%	-26.2%	87.2*	47.2*
COCCn1c(SCC(=O)c2c(C)[nH]c3ccccc23)nc2cc(C(=O)NC(C)C)ccc2c1=O	-7.9%	·	·	35.5µM*	·	·
COc1cc(OC)c(C(=O)Nc2cccc3ccccc23)cc1OC	1.4%	7.2%	11.7%	2.4%	·	20.8*
COc1ccc(Oc2cnc3ccccc3n2)cc1	-1.1%	1.3%	2.1%	-2.4%	51.2*	30.8*
CSc1ncnc2c1cnn2-c1ccc(C)cc1C	-1.3%	0.1%	-4.7%[11.5 µM]	12.0%	139.5*	34.9*
Cc1sc2c(c1C)c(=O)n(-c1cccc(C(F)(F)F)c1)c(=O)n2Cc1ccccc1C#N	4.2%	·	·	19.9%	·	·
CN(C)/C=C1\SC(=S)N(c2ccc(Br)cc2)C1=O	-19.6%	-0.7%	-17.7%	-3.4%	46.2*	33.5*
Cc1ccc(OCC(=O)Nc2ccccc2F)cc1C	-15.3%	2.0%	-8.2%	0.0%	81.3*	36.2*
Cc1ccc(NC(=O)NCCN2CCCCC2)cc1	-6.8%	-0.7%	0.4%	2.8%	-1.9	8.8*
COc1ccccc1-c1cc(C(F)(F)F)nc(S(=O)(=O)CCCC(=O)NCc2ccc(F)cc2)n1	-1.6%	2.1%	9.4%	?	-25.5	19.7*
O=C(O)c1cc(-c2ccc(-c3c(-c4ccc5c(c4)OCO5)noc3-c3ccsc3)cc2)nc2ccccc12	-1.7%	-11.0%	-0.8%	-3.1%	60.6*	35.9*
COC(=O)c1ccc(NC(=O)CC2C(=O)N(c3cccc(OC)c3)C(=O)N2Cc2ccco2)cc1 (centres undefined)	-0.3%	·	·	?	·	·
C/C=C/c1ccc(O)c(OC)c1	43.1%	·	·	-3.2%	·	·
C/C(=N\NC(=O)c1ccc(O)cc1)c1ccc2c(c1)Nc1ccccc1S2	-10.0%	-9.4%	2.3%	-5.0%	11.6	11.5
CCN(CCCNC(=O)c1cc2cc3cc(C)ccc3nc2s1)c1cccc(C)c1	3.5%	·	·	5.4%	·	·
COc1ccc(C2CC(c3cccs3)n3nc(N)nc3N2)cc1 (centres undefined)	-12.3%	2.4%	3.5%	-3.4%	23.0*	7.4*
CCOC(=O)CN1C(=O)S/C(=C/C=C/c2ccc(N(C)C)cc2)C1=O	-6.8%	0.7%	-8.6%	-7.2%	15.2	30.1*
CCOC(=O)N1N=C(CC)CC1(O)C(F)(F)F (centres undefined)	2.7%	-1.4%	5.1%	3.8%	11.7	-2.0
Cc1ccc2c(c1)NC(=O)CC(c1ccccc1)=N2	1.6%	2.7%	2.9%	-2.9%	63.0*	40.1*

Screens: PubChem BioAssay, National Center for Advancing Translational Sciences (NCATS)
